Data: PubChem BioAssay AID1159580 (chemical genetic matrix, 2015)
Where “and” joins values, the source holds several entries; their conditions need not be identical. Equal values may be shown once. Screen size: about 5,500 compounds; about 2,000 (36%) were called active. Not shown: some 18% with an inconclusive outcome. Cut-off read from the data, not from the text of the source: active = normalized growth mostly below about 0.91 (no sharp cut-off); inconclusive = no clear call, values can overlap the other calls; inactive = mostly above about 0.92. Some of the results follow.

Assay: chemical genetic growth profiling, strain panel (AID 1159580);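 note: tested at 20 µM; growth read once vehicle control cultures reached saturation at 30 °C; 1 = growth at the plate median or of vehicle wells; lower values mean less growth of the strain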
Conditions: S. cerevisiae deletion strains, growth OD

Measured: normalized growth

Cc1cc(C2CCCCC2)n(O)c(=O)c1
active: locus YAL013W, strain DEP1, stronger effect = lower value 0.0568 | locus YAL021C, strain ccr4, stronger effect = lower value 0.0678 | locus YAL026C, strain drs2, stronger effect = lower value 0.0676 | locus YAL030W, strain snc1, stronger effect = lower value 0.0625 | locus YBL061C, strain skt5, stronger effect = lower value 0.0672 | locus YBR009C, strain hhf1, stronger effect = lower value 0.0705 | locus YBR021W, strain FUR4, stronger effect = lower value 0.0983 | locus YBR023C, strain chs3, stronger effect = lower value 0.0704 | locus YBR171W, strain sec66, stronger effect = lower value 0.0805 | locus YBR229C, strain ROT2, stronger effect = lower value 0.0502 | locus YBR231C, strain swc5, stronger effect = lower value 0.0693 | locus YBR279W, strain paf1, stronger effect = lower value 0.0649 | locus YCL011C, strain gbp2, stronger effect = lower value 0.0616 | locus YCL016C, strain dcc1, stronger effect = lower value 0.0719 | locus YCL029C, strain bik1, stronger effect = lower value 0.0632 | locus YCL061C, strain MRC1, stronger effect = lower value 0.0677 | locus YCL069W, strain vba3, stronger effect = lower value 0.0654 | locus YCR088W, strain abp1, stronger effect = lower value 0.0632 | locus YDL005C, strain med2, stronger effect = lower value 0.0889 | locus YDL035C, strain GPR1, stronger effect = lower value 0.0542 | locus YDL040C, strain nat1, stronger effect = lower value 0.0679 | locus YDL074C, strain BRE1, stronger effect = lower value 0.0802 | locus YDL101C, strain DUN1, stronger effect = lower value 0.0596 | locus YDL134C, strain PPH21, stronger effect = lower value 0.0521 | locus YDL185W, strain tfp1, stronger effect = lower value 0.058 | locus YDL192W, strain arf1, stronger effect = lower value 0.0653 | locus YDR001C, strain nth1, stronger effect = lower value 0.0631 | locus YDR069C, strain doa4, stronger effect = lower value 0.0665 | locus YDR101C, strain arx1, stronger effect = lower value 0.06 | locus YDR137W, strain rgp1, stronger effect = lower value 0.0918 | locus YDR159W, strain sac3, stronger effect = lower value 0.0928 | locus YDR162C, strain NBP2, stronger effect = lower value 0.0474 | locus YDR195W, strain ref2 0.135 | locus YDR297W, strain sur2, stronger effect = lower value 0.0662 | locus YDR318W, strain mcm21, stronger effect = lower value 0.0655 | locus YDR334W, strain swr1, stronger effect = lower value 0.0673 | locus YDR335W, strain msn5, stronger effect = lower value 0.0634 | locus YDR388W, stronger effect = lower value 0.0556 | locus YDR392W, strain spt3, stronger effect = lower value 0.101 | locus YDR502C, strain sam2, stronger effect = lower value 0.0664 | locus YEL003W, strain gim4, stronger effect = lower value 0.0625 | locus YEL037C, strain rad23, stronger effect = lower value 0.0622 | locus YEL061C, strain CIN8 (second series), stronger effect = lower value 0.0671 | locus YEL061C, strain CIN8, stronger effect = lower value 0.0514 | locus YER015W, strain faa2, stronger effect = lower value 0.0656 | locus YER016W, strain bim1, stronger effect = lower value 0.0682 | locus YER110C, stronger effect = lower value 0.0812 | locus YER111C, strain swi4, stronger effect = lower value 0.0758 | locus YER155C, strain BEM2 (second series), stronger effect = lower value 0.0947 | locus YER155C, strain BEM2, stronger effect = lower value 0.0718 | locus YER167W, strain BCK2, stronger effect = lower value 0.0519 | locus YFR010W, strain ubp6, stronger effect = lower value 0.0703 | locus YGL078C, strain dbp3, stronger effect = lower value 0.0608 | locus YGL086W, strain mad1, stronger effect = lower value 0.0597 | locus YGL167C, strain pmr1, stronger effect = lower value 0.0798 | locus YGL173C, strain kem1, stronger effect = lower value 0.0716 | locus YGL227W, strain vid30, stronger effect = lower value 0.0707 | locus YGL240W, strain doc1, stronger effect = lower value 0.0866 | locus YGL248W, strain PDE1, stronger effect = lower value 0.0515 | locus YGL253W, strain hxk2, stronger effect = lower value 0.058 | locus YGR078C, strain PAC10, stronger effect = lower value 0.0546 | locus YGR135W, strain pre9, stronger effect = lower value 0.065 | locus YGR252W, strain gcn5, stronger effect = lower value 0.175 | locus YHR013C, strain ard1, stronger effect = lower value 0.11 | locus YHR027C, strain rpn1, stronger effect = lower value 0.0647 | locus YHR030C, strain SLT2, stronger effect = lower value 0.0526 and 0.0937 | locus YHR079C, strain IRE1 (second series), stronger effect = lower value 0.0583 | locus YHR079C, strain IRE1, stronger effect = lower value 0.109 | locus YHR094C, strain hxt1, stronger effect = lower value 0.0632 | locus YHR129C, strain ARP1, stronger effect = lower value 0.0642 | locus YHR142W, strain chs7, stronger effect = lower value 0.0791 | locus YHR200W, strain rpn10, stronger effect = lower value 0.0659 | locus YIL066C, strain RNR3, stronger effect = lower value 0.0522 | locus YIL073C, strain SPO22, stronger effect = lower value 0.112 | locus YIL125W, strain kgd1, stronger effect = lower value 0.0598 | locus YIR030C, strain dcg1, stronger effect = lower value 0.0627 | locus YJL092W, strain hpr5, stronger effect = lower value 0.063 | locus YJL095W, strain BCK1 (second series), stronger effect = lower value 0.0609 | locus YJL095W, strain BCK1, stronger effect = lower value 0.063 and 0.0938 | locus YJL115W, strain asf1, stronger effect = lower value 0.0778 | locus YJL129C, strain trk1, stronger effect = lower value 0.0912 | locus YJL134W, strain LCB3, stronger effect = lower value 0.0539 | locus YJL154C, strain vps35, stronger effect = lower value 0.0631 | locus YJL164C, strain tpk1, stronger effect = lower value 0.0734 | locus YJL166W, strain qcr8, stronger effect = lower value 0.0662 | locus YJL168C, strain set2, stronger effect = lower value 0.0634 | locus YJL187C, strain SWE1 (second series), stronger effect = lower value 0.053 | locus YJL187C, strain SWE1, stronger effect = lower value 0.0672 | locus YJR043C, strain POL32, stronger effect = lower value 0.068 | locus YJR066W, strain TOR1, stronger effect = lower value 0.00216 | locus YJR075W, strain HOC1, stronger effect = lower value 0.0627 | locus YKL009W, strain mrt4, stronger effect = lower value 0.0702 | locus YKL068W, stronger effect = lower value 0.0617 | locus YKL085W, strain MDH1 (second series), stronger effect = lower value 0.0539 | locus YKL085W, strain MDH1, stronger effect = lower value 0.0539 | locus YKL160W, strain elf1, stronger effect = lower value 0.0716 | locus YKL190W, strain CNB1, stronger effect = lower value 0.0484 | locus YKR001C, strain vps1, stronger effect = lower value 0.0653 | locus YKR026C, strain gcn3, stronger effect = lower value 0.0732 | locus YKR091W, strain srl3, stronger effect = lower value 0.069 | locus YLL001W, strain dnm1, stronger effect = lower value 0.0664 | locus YLL026W, stronger effect = lower value 0.0595 | locus YLL041C, strain sdh2, stronger effect = lower value 0.0627 | locus YLR027C, strain aat2, stronger effect = lower value 0.0603 | locus YLR039C, strain RIC1, stronger effect = lower value 0.0987 | locus YLR058C, strain SHM2, stronger effect = lower value 0.0519 | locus YLR102C, strain apc9, stronger effect = lower value 0.0656 | locus YLR113W, strain HOG1, stronger effect = lower value 0.121 | locus YLR221C, strain rsa3, stronger effect = lower value 0.0659 | locus YLR258W, strain gsy2, stronger effect = lower value 0.0669 | locus YLR262C, strain YPT6 (second series), stronger effect = lower value 0.0856 | locus YLR262C, strain YPT6, stronger effect = lower value 0.115 | locus YLR268W, strain sec22, stronger effect = lower value 0.0687 | locus YLR320W, strain mms22, stronger effect = lower value 0.0895 | locus YLR330W, strain CHS5, stronger effect = lower value 0.0525 | locus YLR342W, strain FKS1 (second series), stronger effect = lower value 0.0737 | locus YLR342W, strain FKS1, stronger effect = lower value 0.0735 | locus YLR357W, strain rsc2, stronger effect = lower value 0.133 | locus YLR370C, strain arc18, stronger effect = lower value 0.0637 | locus YLR371W, strain rom2, stronger effect = lower value 0.0664 | locus YLR384C, strain iki3, stronger effect = lower value 0.0637 | locus YLR418C, strain cdc73, stronger effect = lower value 0.0958 | locus YML016C, strain PPZ1, stronger effect = lower value 0.0483 | locus YML032C, strain rad52, stronger effect = lower value 0.0723 | locus YML120C, strain ndi1, stronger effect = lower value 0.0605 | locus YML124C, strain tub3, stronger effect = lower value 0.0619 | locus YMR058W, strain fet3, stronger effect = lower value 0.0627 | locus YMR078C, strain ctf18, stronger effect = lower value 0.0787 | locus YMR125W, strain sto1, stronger effect = lower value 0.0836 | locus YMR129W, stronger effect = lower value 0.0601 | locus YMR205C, strain PFK2, stronger effect = lower value 0.0903 | locus YMR223W, strain ubp8, stronger effect = lower value 0.0675 | locus YMR231W, strain pep5, stronger effect = lower value 0.0767 | locus YMR307W, strain GAS1, stronger effect = lower value 0.146 | locus YNL067W, strain RPL9B, stronger effect = lower value 0.0522 | locus YNL071W, strain lat1, stronger effect = lower value 0.0645 | locus YNL183C, strain NPR1, stronger effect = lower value 0.0014 | locus YNL209W, strain ssb2, stronger effect = lower value 0.0627 | locus YNL233W, strain BNI4, stronger effect = lower value 0.0583 | locus YNL248C, strain rpa49, stronger effect = lower value 0.0814 | locus YNL250W, strain rad50, stronger effect = lower value 0.0854 | locus YNL271C, strain bni1, stronger effect = lower value 0.0657 | locus YNL298W, strain CLA4, stronger effect = lower value 0.0613 | locus YNL307C, strain MCK1, stronger effect = lower value 0.0688 | locus YNL322C, strain KRE1 (second series), stronger effect = lower value 0.0705 | locus YNR049C, strain mso1, stronger effect = lower value 0.0644 | locus YNR052C, strain pop2, stronger effect = lower value 0.0622 | locus YOL147C, strain pex11, stronger effect = lower value 0.0601 | locus YOR001W, strain rrp6, stronger effect = lower value 0.0736 | locus YOR061W, strain CKA2, stronger effect = lower value 0.0512 | locus YOR069W, strain VPS5, stronger effect = lower value 0.0495 | locus YOR070C, strain gyp1, stronger effect = lower value 0.0684 | locus YOR080W, strain dia2, stronger effect = lower value 0.0706 | locus YOR083W, strain WHI5, stronger effect = lower value 0.0687 | locus YOR106W, strain vam3, stronger effect = lower value 0.065 | locus YOR136W, strain idh2, stronger effect = lower value 0.0767 | locus YOR144C, strain elg1, stronger effect = lower value 0.062 | locus YOR184W, strain ser1, stronger effect = lower value 0.0708 | locus YOR231W, strain MKK1, stronger effect = lower value 0.0947 | locus YOR265W, strain rbl2, stronger effect = lower value 0.066 | locus YOR270C, strain vph1, stronger effect = lower value 0.0971 | locus YOR290C, strain snf2, stronger effect = lower value 0.0737 | locus YOR316C, strain cot1, stronger effect = lower value 0.0627 | locus YPL051W, strain arl3, stronger effect = lower value 0.0688 | locus YPL078C, strain atp4, stronger effect = lower value 0.0715 | locus YPL106C, strain sse1, stronger effect = lower value 0.116 | locus YPL240C, strain hsp82, stronger effect = lower value 0.0653 | locus YPL256C, strain CLN2, stronger effect = lower value 0.116 | locus YPR119W, strain clb2, stronger effect = lower value 0.0705 | locus YPR141C, strain kar3, stronger effect = lower value 0.0696 | locus YPR163C, strain tif3, stronger effect = lower value 0.0728 | locus YPR167C, strain met16, stronger effect = lower value 0.0671 | strain wtn01, stronger effect = lower value 0.0665
